Assay results from PubChem BioAssay AID588405 (Sanford-Burnham Center for Chemical Genomics, 2011).
Among all 360,000 compounds or so, about 6,200 (1.7%) were called active. The full list was thinned out, with actives kept by preference. Values without a mark were called inactive.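 The calls were made as follows: active = inhibition of at least 50% at 20 µM; inactive = the rest.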

experiment: inhibition of PEG-3 promoter activity – cell-based, HeLa, luciferase luminescence, primary screen (AID 588405); conditions: HeLa PEG-Prom luciferase reporter, overnight, at 20 µM, active compounds read high

Compound	inhibition
CN(C)C(=O)c1cccc(-c2cnc3c(NC=O)cc(-c4ccc(F)cc4)cn23)c1	35.5%
CC(C)NC(=O)C1(C)CCCCCN1C(=O)c1ccc(-c2ccccc2)cc1 (stereo not drawn)	-0.82%
NC(N)=Nc1nc(-c2ccccc2)c2cc(Cl)ccc2n1	108% (active)
Cc1ccc(NC(=O)Nc2cc(-c3ccccc3)nn2C)cc1Cl	4.66%
COC(=O)c1cc(C(=O)N(Cc2ccccc2)c2ccccn2)cc([N+](=O)[O-])c1	5.92%
Cc1ccc(Cc2cnc(NC(=O)/C(C#N)=C/c3ccc(-c4cccc([N+](=O)[O-])c4)o3)s2)cc1	71.1% (active)
COc1ccc(Cl)cc1-c1cc(C(=O)Nc2cc(OC)c(OC)c(OC)c2)[nH]n1	33.8%
CCN(CC)CCC(c1ccc2c(c1)OCO2)c1c(OC)cc(OC)c2c(-c3ccccc3)cc(=O)oc12 (stereo not drawn)	56.4% (active)
COc1cccc(-c2cc(NC(C)=O)c3ncc(-c4cccc(C(C)=O)c4)n3c2)c1	-9.41%
c1ccc(Cc2c(-c3ccco3)nc3c4ccccc4ccn23)cc1	-310%
COc1ccc(CNC(=O)c2ccc(-c3cccnc3)c3ccoc23)cc1OC	10.8%
Cc1cc(Br)cn2c(Cc3ccsc3)c(-c3ccc(C#N)cc3)nc12	-3.22%
COc1ccc(-c2cc3nc(NCCOc4ccccc4)ccn3n2)cc1	-70.4%
CC1(C(=O)NS(=O)(=O)c2ccccc2Cl)CCN1C(=O)c1cccc(F)c1 (stereo not drawn)	-6.7%
O=c1c([N+](=O)[O-])cccn1Cc1ccc(F)cc1Cl	56.1% (active)
CCOc1cc(-c2conc2N)cc(OCC)c1OCC	10.1%
Cc1cccc(NC(=O)CN2CCN(C(=O)C3CCN(C(=O)/C=C/c4ccccc4)CC3)CC2)c1C	-10.7%
CCCCc1nc2ccc(F)cc2cc1C	6.65%
CC1(C(=O)NS(=O)(=O)C2CC2)CCCN(C(=O)CSc2ccccc2)C1 (stereo not drawn)	8.07%
CCOC(=O)C1=C(CCc2ccccc2)NC(=O)NC1c1ccc2ccccc2c1 (stereo not drawn)	40.3%
COc1cc(NC(=O)c2[nH]cnc2C(N)=O)cc(C(=O)Nc2cccc(C(F)(F)F)c2)c1	101% (active)
CCOC(=O)C1CCCN(C(=O)c2cccc3ccccc23)CC1 (stereo not drawn)	10.3%
COc1ccc(NC(=O)/C(Cl)=C(/Cl)S(=O)Cc2ccc(C)cc2)cn1 (stereo not drawn)	109% (active)
C#CCCOC(=O)N1C2=NC(C(=O)OC)=C(C(=O)OC)[C@@H]3N(C)c4ccc(OC)cc4[C@]23C[C@H]1C(=O)OC	-3.24%
O=S1(=O)CC(N2CCN(c3ccccn3)CC2)CN1Cc1ccc(F)cc1 (stereo not drawn)	10.9%
Cc1ccc2nc(-c3ccco3)c(Cc3cccc(Cl)c3)n2c1	-203%

Compound	inhibition
Cc1cccc(/C(N)=N/OC(=O)c2ccccc2Cl)c1	-145%
O=C(NCc1ccncc1)C1CCN(C(=O)c2cccc(Cl)c2)CC1	0.12%
CN1C[C@@H](CO)O[C@@H](n2cnc3c(N4CCN(CCO)CC4)ncnc32)C1	8.41%
O=[N+]([O-])/C(N=Nc1ccccc1)=N\Nc1ccccc1	-2.71%
O=C(NC1CCCC1)C1CCN(C(=O)Nc2cccc(Cl)c2)CC1	17%
CN(C)S(=O)(=O)c1cccc(C(=O)OCC(=O)N2CCCC2=O)c1	-2.53%
COc1ccc(NC(=O)c2sc(N3CCOCC3)nc2-c2ccccc2)c(OC)c1	20.4%
COc1ccc2c3c1O[C@H]1C[C@@H](O)C=C[C@@]31CCN(C)C2	-14.7%
O=C(O)C#Cc1cccc2ccccc12	12.5%
COc1ccc(-c2csc(C(O)c3cccc(Cl)c3)n2)cn1 (stereo not drawn)	-7.77%
Cc1ccc(COc2ccc(C(=O)NN)cc2)cc1	-58.5%
Cc1ccc(S(=O)(=O)CCC(=O)OCC(=O)N(C)Cc2ccccc2)cc1	-2.43%
O=C1C=CC(=O)N1c1ccc(N2CCCCC2)cc1	108% (active)
CC(=O)c1cc(CN2CCC(C(=O)Nc3cccc(-c4cscn4)c3)CC2)cs1	2.3%
O=c1c2sccc2nc(SCc2cc(=O)n3ccccc3n2)n1-c1ccc(Br)cc1	40.8%
Cc1noc(C)c1C(=O)N1CCC1(C)C(=O)NS(=O)(=O)c1ccc(C#N)cc1 (stereo not drawn)	-15.2%
COc1ccc(CC(N)c2csc(NC(=O)Nc3ccc(C(C)C)cc3)n2)cc1 (stereo not drawn)	100% (active)
O=S(=O)(c1ccccc1)N1CCC(c2ccccc2)CC1	6.2%
CCCCNc1c(-c2ccc(OC)c(Sc3ccc(OC)cc3)c2)nc2ccc(Cl)cn12	-44%
CNc1cncc(-c2cccc(C(=O)N3CCOCC3)c2)n1	2.98%
CC1(C(=O)Nc2cccc3cccnc23)CCN1C(=O)CCC1CCCC1 (stereo not drawn)	10.3%
C#Cc1ccc(NC(=O)C2(C)CCN2C(=O)Cc2ccc(-c3ccccc3)cc2)cc1 (stereo not drawn)	20.8%
CCC(C)Cn1c(O)cc2nn(-c3nc4ccccc4s3)c(=O)c-2c1C (stereo not drawn)	96.7% (active)
COCCCN(C(=O)CSCc1ccc(C)cc1)c1c(N)n(Cc2ccccc2)c(=O)[nH]c1=O	-0.45%
COc1ccccc1-n1nnnc1SCC(=O)NC(=O)Cc1ccccc1	3.09%
Cc1noc(C)c1COC(=O)Cn1c(C)nc2ccccc21	8.44%

Compound	inhibition
CCOc1ccc(Cl)cc1-c1cc(C(=O)NCc2cccs2)[nH]n1	-9.07%
CC(=NNC(=S)N1CCCCCC1)c1ccccn1	-62.9%
CC1CC(C)CN(CCOc2cccc3ccccc23)C1 (stereo not drawn)	-6.14%
COc1ccc(OCC(O)CN(C)C(=O)C(C)Oc2ccccc2)cc1 (stereo not drawn)	9.53%
O=C(NCCN1CCOCC1)c1ccc2c(c1)N(Cc1cccc(Cl)c1)C(=O)c1ccccc1S2(=O)=O	23.8%
CN(Cc1ccccc1)CC(O)COc1ccc(CNCc2cc3ccccc3s2)cc1 (stereo not drawn)	50.3% (active)
COc1ccc(OC)c(C(O)c2ncc(-c3cccc(C(F)(F)F)c3)[nH]2)c1 (stereo not drawn)	1.51%
Cc1cccc(NC(=O)c2nc(S(=O)(=O)Cc3ccccc3)ncc2Cl)c1	111% (active)
CC(C)(C)c1ccc(Oc2ccc(N)cc2)cc1	76.7% (active)
O=C(Nc1cccc2cccnc12)c1ccc2sc([C@H]3C[C@H](O)[C@@H](CO)O3)nc2c1	-70.4%
O=C(NCCCO)c1cc2c([nH]c3ccccc32)c(-c2ccc(F)cc2)n1	23.9%
COC(=O)c1ccc(/C=C2/C(=O)Oc3ccccc32)cc1	11.1%
O=C(CN1CCCCCC1)NCCN1C(=O)S/C(=C\c2ccccc2Cl)C1=O	3.28%
COc1cc(OC)nc(N/N=C(\c2ccccc2)c2ccncc2)n1	-16.6%
CN1C(=O)c2ccccc2C(C(=O)NCCCN2CCCC2)C1c1c[nH]c2ccccc12 (stereo not drawn)	-1.25%
c1cc(-c2ccc3[nH]ccc3c2)n2ccnc2c1	-57.5%
O=C(c1ccccc1)N1CCN(c2cc(-c3ccccc3)nc3cc(-c4cccc(Cl)c4)nn23)CC1	16.8%
CCOC1=C2[C@@H](CN(S(=O)(=O)c3ccc(C)cc3)[C@H]2c2ccccc2F)[C@H]2C(=O)N(Cc3ccccc3)C(=O)[C@H]2C1	6.76%
Cc1nc2cc(S(=O)(=O)C(F)(F)F)ccc2s1	2.35%
COC(=O)c1ccc2nc(-c3ccc(Cl)cc3)c(Cc3cccc(F)c3)n2c1	-38.1%
O=C1c2ccccc2C(c2nc3ccccc3[nH]2)N1c1ccccc1 (stereo not drawn)	2.93%
CCN(CC(=O)NC1CCS(=O)(=O)C1)c1nc(-c2cccnc2)nc2ccccc12 (stereo not drawn)	-4.15%
CCc1nc2ccc(C(=O)Nc3cc(-c4ccccc4)ccc3OC)cn2c1N(CC)CC(=O)N(C)C	-22.1%
Cc1ccc2nc(-c3ccncc3)cc(C(=O)Nc3ccncc3)c2c1	70.2% (active)
CCCOc1ccc(C(=O)C(CCC(CNCC)C(=O)c2ccc(OCCC)cc2)CNCC)cc1 (stereo not drawn)	116% (active)
O=c1cc(CN2CCCCCCC2)c2c(ccc3ccccc32)o1	9.42%
